PubChem BioAssay AID1159580 (chemical genetic matrix, 2015)
The campaign covered roughly 5,500 compounds. About 2,000 (36%) were called active. Another 18% or so got no clear call; they are omitted. Cut-off read from the data, not from the text of the source: active = normalized growth mostly below about 0.91 (no sharp cut-off); inconclusive = no clear call, values can overlap the other calls; inactive = mostly above about 0.92. The list shows a part of the results.

Assay: chemical genetic growth profiling, strain panel (AID 1159580);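 note: tested at 20 µM; growth read once vehicle control cultures reached saturation at 30 °C; 1 = growth at the plate median or of vehicle wells; lower values mean less growth of the strain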
Conditions: growth OD

Measured: normalized growth

COc1cc2c(cc1OC)Cc1cc(OC)c(OC)cc1Cc1cc(OC)c(OC)cc1C2
inactive: S. cerevisiae deletion strains, locus YJR066W, strain TOR1, hits give low values 0.974 | S. cerevisiae deletion strains, locus YJR075W, strain HOC1, hits give low values 1.02 | S. cerevisiae deletion strains, locus YKL009W, strain mrt4, hits give low values 0.942 | S. cerevisiae deletion strains, locus YKL068W, hits give low values 1.02 | S. cerevisiae deletion strains, locus YKL085W, strain MDH1 (second series), hits give low values 0.927 | S. cerevisiae deletion strains, locus YKL085W, strain MDH1, hits give low values 0.927 | S. cerevisiae deletion strains, locus YKL160W, strain elf1, hits give low values 1.02 | S. cerevisiae deletion strains, locus YKL190W, strain CNB1, hits give low values 0.992 | S. cerevisiae deletion strains, locus YKR001C, strain vps1, hits give low values 1.04 | S. cerevisiae deletion strains, locus YKR026C, strain gcn3, hits give low values 1 | S. cerevisiae deletion strains, locus YKR091W, strain srl3, hits give low values 1.03 | S. cerevisiae deletion strains, locus YLL001W, strain dnm1, hits give low values 1.01 | S. cerevisiae deletion strains, locus YLL026W, hits give low values 1.04 | S. cerevisiae deletion strains, locus YLL041C, strain sdh2, hits give low values 1.03 | S. cerevisiae deletion strains, locus YLR027C, strain aat2, hits give low values 1.03 | S. cerevisiae deletion strains, locus YLR039C, strain RIC1, hits give low values 1.05 | S. cerevisiae deletion strains, locus YLR058C, strain SHM2, hits give low values 1.02 | S. cerevisiae deletion strains, locus YLR102C, strain apc9, hits give low values 1.03 | S. cerevisiae deletion strains, locus YLR113W, strain HOG1, hits give low values 1.05 | S. cerevisiae deletion strains, locus YLR221C, strain rsa3, hits give low values 1.04 | S. cerevisiae deletion strains, locus YLR258W, strain gsy2, hits give low values 1.03 | S. cerevisiae deletion strains, locus YLR262C, strain YPT6 (second series), hits give low values 1.05 | S. cerevisiae deletion strains, locus YLR262C, strain YPT6, hits give low values 1.08 | S. cerevisiae deletion strains, locus YLR268W, strain sec22, hits give low values 1.04 | S. cerevisiae deletion strains, locus YLR320W, strain mms22, hits give low values 1.03 | S. cerevisiae deletion strains, locus YLR330W, strain CHS5, hits give low values 1.01 | S. cerevisiae deletion strains, locus YLR342W, strain FKS1 (second series), hits give low values 1 | S. cerevisiae deletion strains, locus YLR342W, strain FKS1, hits give low values 1.04 | S. cerevisiae deletion strains, locus YLR357W, strain rsc2, hits give low values 1.05 | S. cerevisiae deletion strains, locus YLR370C, strain arc18, hits give low values 1.03 | S. cerevisiae deletion strains, locus YLR371W, strain rom2, hits give low values 1.03 | S. cerevisiae deletion strains, locus YLR384C, strain iki3, hits give low values 1.03 | S. cerevisiae deletion strains, locus YLR418C, strain cdc73, hits give low values 1.04 | S. cerevisiae deletion strains, locus YML016C, strain PPZ1, hits give low values 1.01 | S. cerevisiae deletion strains, locus YML032C, strain rad52, hits give low values 1.01 | S. cerevisiae deletion strains, locus YML120C, strain ndi1, hits give low values 1.02 | S. cerevisiae deletion strains, locus YML124C, strain tub3, hits give low values 1.06 | S. cerevisiae deletion strains, locus YMR058W, strain fet3, hits give low values 1.03 | S. cerevisiae deletion strains, locus YMR078C, strain ctf18, hits give low values 1.04 | S. cerevisiae deletion strains, locus YMR125W, strain sto1, hits give low values 1.05 | S. cerevisiae deletion strains, locus YMR129W, hits give low values 1.04 | S. cerevisiae deletion strains, locus YMR205C, strain PFK2, hits give low values 1.05 | S. cerevisiae deletion strains, locus YMR223W, strain ubp8, hits give low values 1.03 | S. cerevisiae deletion strains, locus YMR231W, strain pep5, hits give low values 1.03 | S. cerevisiae deletion strains, locus YMR263W, strain SAP30, hits give low values 1.01 | S. cerevisiae deletion strains, locus YMR307W, strain GAS1, hits give low values 1.04 | S. cerevisiae deletion strains, locus YNL067W, strain RPL9B, hits give low values 1.03 | S. cerevisiae deletion strains, locus YNL071W, strain lat1, hits give low values 1.03 | S. cerevisiae deletion strains, locus YNL183C, strain NPR1, hits give low values 0.956 | S. cerevisiae deletion strains, locus YNL209W, strain ssb2, hits give low values 1.03 | S. cerevisiae deletion strains, locus YNL233W, strain BNI4, hits give low values 1.01 | S. cerevisiae deletion strains, locus YNL248C, strain rpa49, hits give low values 1.03 | S. cerevisiae deletion strains, locus YNL250W, strain rad50, hits give low values 1.04 | S. cerevisiae deletion strains, locus YNL271C, strain bni1, hits give low values 1.02 | S. cerevisiae deletion strains, locus YNL298W, strain CLA4, hits give low values 1.02 | S. cerevisiae deletion strains, locus YNL307C, strain MCK1, hits give low values 1.03 | S. cerevisiae deletion strains, locus YNL322C, strain KRE1 (second series), hits give low values 1.05 | S. cerevisiae deletion strains, locus YNL322C, strain KRE1, hits give low values 1.03 | S. cerevisiae deletion strains, locus YNR049C, strain mso1, hits give low values 1.03 | S. cerevisiae deletion strains, locus YNR052C, strain pop2, hits give low values 1.02 | S. cerevisiae deletion strains, locus YOL012C, strain htz1 0.876 | S. cerevisiae deletion strains, locus YOL147C, strain pex11, hits give low values 1.02 | S. cerevisiae deletion strains, locus YOR001W, strain rrp6, hits give low values 1.02 | S. cerevisiae deletion strains, locus YOR061W, strain CKA2, hits give low values 1.01 | S. cerevisiae deletion strains, locus YOR069W, strain VPS5, hits give low values 1.01 | S. cerevisiae deletion strains, locus YOR070C, strain gyp1, hits give low values 1.03 | S. cerevisiae deletion strains, locus YOR080W, strain dia2, hits give low values 1.04 | S. cerevisiae deletion strains, locus YOR083W, strain WHI5, hits give low values 1.01 | S. cerevisiae deletion strains, locus YOR106W, strain vam3, hits give low values 1.07 | S. cerevisiae deletion strains, locus YOR136W, strain idh2, hits give low values 1.05 | S. cerevisiae deletion strains, locus YOR144C, strain elg1, hits give low values 1.04 | S. cerevisiae deletion strains, locus YOR184W, strain ser1, hits give low values 1.03 | S. cerevisiae deletion strains, locus YOR231W, strain MKK1, hits give low values 1.04 | S. cerevisiae deletion strains, locus YOR265W, strain rbl2, hits give low values 1.02 | S. cerevisiae deletion strains, locus YOR270C, strain vph1, hits give low values 1.03 | S. cerevisiae deletion strains, locus YOR290C, strain snf2, hits give low values 0.995 | S. cerevisiae deletion strains, locus YOR316C, strain cot1, hits give low values 1.02 | S. cerevisiae deletion strains, locus YPL051W, strain arl3, hits give low values 1.02 | S. cerevisiae deletion strains, locus YPL055C, strain LGE1, hits give low values 1.03 | S. cerevisiae deletion strains, locus YPL078C, strain atp4, hits give low values 1.03 | S. cerevisiae deletion strains, locus YPL106C, strain sse1, hits give low values 1.06 | S. cerevisiae deletion strains, locus YPL240C, strain hsp82, hits give low values 1.02 | S. cerevisiae deletion strains, locus YPL256C, strain CLN2, hits give low values 1.06 | S. cerevisiae deletion strains, locus YPR119W, strain clb2, hits give low values 1 | S. cerevisiae deletion strains, locus YPR141C, strain kar3, hits give low values 1.03 | S. cerevisiae deletion strains, locus YPR163C, strain tif3, hits give low values 1.03 | S. cerevisiae deletion strains, locus YPR167C, strain met16, hits give low values 1.03 | S. cerevisiae deletion strains, strain wtn01, hits give low values 1.04 | S. cerevisiae strains, strain wild type, hits give low values 1.03
